Myeloid diff MLP: compounds promoting myeloid differentiation | actives 1% (n = 360,000) | AID 624256 | ER-HoxA9 myeloid progenitors, lysozyme-GFP differentiation, flow cytometry | calls only at 10 µM;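 active = normalized GFP-positive differentiation at or above the plate's own cutoff, the solvent-only control mean plus 3 SD; inconclusive = no clear call, values can overlap the other calls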;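 note: cells exposed to compound for four days before flow analysis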
TLR4 MyD88 comp: blocks binding of human TLR4 to MyD88 | O00206+Q99836 | HeLa CL3-4 TLR4/MyD88 BLA complementation, FRET ratio | inhibition, % at 8.4 µM | actives 0.18% (n = 200,000) | AID 861; in the data active = inhibition above about 25%;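 note: 0% = vehicle and 100% = reference inhibitor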
NOD2 RIPK2 PPI: NOD2-RIPK2 protein interaction inhibition. inhibition, % at 4.98 µM. O43353. CHO BLA complementation NOD2-RIPK2, CCF4 ratio. actives 0.38% (n = 360,000); in the data active = inhibition above about 21%;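 note: 0% = vehicle only and 100% = reference blocker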
Target sequence (O43353 whole entry, looked up): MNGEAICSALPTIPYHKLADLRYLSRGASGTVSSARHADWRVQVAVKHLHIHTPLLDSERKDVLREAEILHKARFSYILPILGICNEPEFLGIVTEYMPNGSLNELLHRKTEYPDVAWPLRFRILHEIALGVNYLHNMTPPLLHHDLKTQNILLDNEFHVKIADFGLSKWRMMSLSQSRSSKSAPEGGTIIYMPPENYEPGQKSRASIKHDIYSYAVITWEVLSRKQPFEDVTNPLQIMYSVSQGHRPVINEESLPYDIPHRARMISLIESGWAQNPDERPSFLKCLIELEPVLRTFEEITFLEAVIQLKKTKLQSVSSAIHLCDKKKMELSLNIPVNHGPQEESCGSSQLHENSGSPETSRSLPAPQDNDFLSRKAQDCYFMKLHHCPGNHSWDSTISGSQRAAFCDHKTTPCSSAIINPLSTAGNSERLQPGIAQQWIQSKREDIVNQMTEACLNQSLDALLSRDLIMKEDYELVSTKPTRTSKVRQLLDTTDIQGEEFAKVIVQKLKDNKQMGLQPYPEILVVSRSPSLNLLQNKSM
TLR9-MyD88 block: inhibitors of human TLR9-MyD88 binding; Q9NR96+Q99836; CHO BLA complementation TLR9-MyD88, CCF4 FRET ratio; inhibition, % at 4.98 µM; actives 0.21% (n = 340,000); AID 504734;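 active = inhibition above the mean over all tested compounds plus 3 SD, cut at about 21% in these data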;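 note: 0% = DMSO only wells and 100% = clavulanate BLA inhibitor control wells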
TLR4 MyD88 cnf: TLR4-MyD88 interaction inhibition confirmed; inhibition, % at 8.4 µM; shares compounds with TLR4 MyD88 comp; actives 50% (n = 350); HeLa CL3-4 BLA complementation, CCF4 FRET ratio;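 active = mean inhibition across three repeat runs above about 25% carried over from the earlier screen, limit read from the data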;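 note: plate controls were DMSO only for no effect and clavulanic acid blocking BLA at full dose for full effect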
BLA inh HeLa: beta-lactamase inhibition flagged in TLR4-MyD88 counter-screen; shares compounds with TLR4 MyD88 comp; HeLa BLA reporter, CCF4 FRET ratio; inhibition, % at 8.4 µM; actives 63% (n = 350);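 active = mean inhibition over three repeats above about 26% taken from the earlier screen, limit read from the data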;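 note: HeLa cells stably expressing beta-lactamase reporter as counterscreen for TLR4-MyD88 inhibitors; 0% = DMSO and 100% = clavulanic acid full inhibition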
TLR9-MyD88 conf: TLR9-MyD88 interaction inhibition, confirmation. shares compounds with TLR9-MyD88 block. CHO TLR9/MyD88 BLA complementation, CCF4 FRET ratio. inhibition, % at 4.98 µM. actives 51% (n = 680). AID 540250;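 active = mean inhibition across three repeats above about 21% taken from the earlier screen, limit read from the data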;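 note: blue over green emission ratio reports constitutive TLR9 MyD88 association via BLA complementation; 0% = DMSO vehicle wells and 100% = clavulanate BLA inhibitor wells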
BLA counter-1: beta-lactamase reporter inhibition, counter-screen artifact; shares compounds with TLR9-MyD88 block; CHO-BLA cells, CCF4 FRET ratio, BLA reporter; inhibition, % at 4.98 µM; actives 7% (n = 680); AID 540251;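 active = mean inhibition above a 50% cutoff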;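 note: counterscreen of TLR9-MyD88 hits on CMV-driven BLA in CHO-K1 cells; 0% = DMSO alone and 100% = clavulanate blocking BLA; higher means less blue over green ratio so more BLA blockade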
TLR9 CHO cytotox: CHO cell toxicity counter-screen for TLR9-MyD88 inhibitors | shares compounds with TLR9-MyD88 block | inhibition, % at 4.98 µM | AID 588336 | TLR9-MyD88 CHO cells cytotoxicity, luminescence | actives 39% (n = 680); in the data active = inhibition above about 11%
NOD2 RIPK2 conf: NOD2-RIPK2 interaction inhibition confirmed | shares compounds with NOD2 RIPK2 PPI | CHO cells, NOD2-RIPK2 BLA complementation, CCF4 FRET | inhibition, % at 4.98 µM | actives 70% (n = 1,200) | AID 624370;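 active = mean inhibition across replicates above a set limit taken from the earlier primary screen, cut at about 21% in these data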;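 note: 0% = DMSO-only wells and the high end = clavulanate BLA-blocked wells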
BLA counter-2: NOD2-RIPK2 counterscreen BLA reporter activity; shares compounds with NOD2 RIPK2 PPI; AID 624371; inhibition, % at 4.98 µM; actives 57% (n = 1,200); CHO BLA reporter, CCF4 FRET ratio;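 active = mean inhibition above the low-control mean inhibition plus three low-control SD, cut at about 11% in these data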;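 note: 0% = DMSO only wells and 100% = clavulanate high control wells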
Starred values were filed as active, the others as inactive; i = inactive; ? = inconclusive; · = no result shown; + = active, no number. The list is not random: actives were taken first. Their share in the collection is about 1.5%.

SMILES	Myeloid diff MLP	TLR4 MyD88 comp	NOD2 RIPK2 PPI	TLR9-MyD88 block	TLR4 MyD88 cnf	BLA inh HeLa	TLR9-MyD88 conf	BLA counter-1	TLR9 CHO cytotox	NOD2 RIPK2 conf	BLA counter-2
O=c1[nH]c(COc2ccccc2)nc2ccccc12	i	·	-1.8	11.6	·	·	·	·	·	·	·
COc1ccc(C2=CC(c3ccc(Cl)cc3)n3cnnc3N2)cc1OC (stereo not given)	i	39.0*	47.4*	50.1*	26.1*	49.4*	-4.1	0.9	5.9	2.0	-7.8
Nc1ccc2c(C(F)(F)F)cc(=O)oc2c1	i	49.0*	50.6*	55.4*	40.5*	66.0*	36.2*	40.5	-1.1	63.7*	67.8*
CCCCC[C@@H](C)N1C[C@H](COCc2ccccc2)Oc2cc(N3CCC[C@@H]3COC)ccc2S1(=O)=O	i	·	-2.1	·	·	·	·	·	·	·	·
O=C(Nc1ccc2nc3n(c(=O)c2c1)CCCCC3)c1cc([N+](=O)[O-])ccc1F	?	·	14.6	-8.3	·	·	·	·	·	·	·
Cc1cc(C)c2c(N)c(C(=O)c3ccc(Cl)cc3)sc2n1	i	-8.9	-1.9	1.5	·	·	·	·	·	·	·
C=CCc1cccc2cc(C(=O)NC(C)(C)C)c(=O)oc12	i	19.1	-1.3	-3.7	·	·	·	·	·	·	·
COc1ccccc1N1C(=O)S/C(=C\c2cc(C)n(C)c2C)C1=O	i	6.2	1.6	1.0	·	·	·	·	·	·	·
COCCCNC(=O)C[C@@H]1C[C@@]2(C(=O)OC)CCCCC=C2N(Cc2ccco2)C1=O	i	·	14.8	·	·	·	·	·	·	·	·
COc1ccc(OC)c(CCNC(=O)Cn2ccc3cc(S(=O)(=O)N4CCCC4)ccc32)c1	i	·	-4.4	1.5	·	·	·	·	·	·	·
CCN1/C(=C/C=C/c2oc3ccc(-c4ccccc4)cc3[n+]2CC)Oc2ccc(-c3ccccc3)cc21	?	39.7*	47.1*	25.3*	35.1*	57.5*	25.2*	27.0	69.0*	66.5*	56.6*
O=S(=O)(c1ccc(Br)c2nsnc12)N1CCOCC1	i	56.5*	56.1*	27.5*	54.2*	75.8*	14.2	8.6	13.6*	54.1*	20.1*
CCc1ccc(/C(C)=N\Nc2ccc([N+](=O)[O-])cc2)cc1	+	31.9*	30.1*	31.1*	31.6*	54.8*	23.4*	22.1	-3.6	41.2*	46.4*
CCOc1ccc(/C=C/[N+](=O)[O-])c2ccccc12	i	27.2*	57.8*	14.1	22.3	-23.9	·	·	·	91.4*	6.5
Cn1c(-c2c(N)n(CCCc3ccccc3)c3nc4ccccc4nc23)nc2ccccc21	i	47.5*	58.2*	31.8*	54.4*	85.9*	61.7*	63.1*	-1.9	78.7*	79.7*
COc1ccc(N2CCN(Cc3nc4c(c(=O)[nH]c(=O)n4C)n3CCCc3ccccc3)CC2)cc1	i	1.0	-8.9	3.4	·	·	·	·	·	·	·
Cc1ccc(S(=O)(=O)ON=C2CCN(S(=O)(=O)c3ccccc3)CC2)cc1	i	1.3	2.2	1.5	·	·	·	·	·	·	·
COc1ccc(NC(=O)CN2C(=O)/C(=C3\SC(=S)N(CCC(=O)O)C3=O)c3ccccc32)cc1	i	·	-7.5	5.6	·	·	·	·	·	·	·
Cn1c(-c2c(N)n(C3CCCC3)c3nc4ccccc4nc23)nc2ccccc21	i	68.1*	28.7*	39.6*	68.6*	95.8*	·	·	·	78.4*	83.1*
CC/C(=N\Nc1ccc([N+](=O)[O-])cc1)c1ccccc1	i	30.8*	26.8*	22.5*	17.9	34.7*	12.5	14.6	0.8	37.8*	39.7*
Cc1cc(/C=N/n2cnnc2)c(C)n1-c1ccc(OCc2ccc(Cl)cc2Cl)cc1	i	0.9	-7.2	-3.9	·	·	·	·	·	·	·
CCCN(CCC)CC(O)Cn1cc(/C=C/C(=O)c2cccs2)c2ccccc21 (stereo not given)	+	39.0*	38.7*	39.7*	32.2*	62.5*	20.8*	21.2	1.1	45.6*	44.0*
CCOC(=O)c1cc(N)cc([N+](=O)[O-])c1	i	-18.8	-7.7	3.4	·	·	·	·	·	·	·
COc1ccc(-c2cc(-c3ccc(Cl)cc3)c(C#N)c(SCC(=O)O)n2)cc1	i	·	7.1	-11.7	·	·	·	·	·	·	·
O=[N+]([O-])c1ccc(-c2nc(-c3cccs3)c(-c3cccs3)[nH]2)cc1	i	28.0*	32.9*	30.5*	23.2	48.8*	17.4	20.0	3.6	36.0*	37.2*
SMILES	Myeloid diff MLP	TLR4 MyD88 comp	NOD2 RIPK2 PPI	TLR9-MyD88 block	TLR4 MyD88 cnf	BLA inh HeLa	TLR9-MyD88 conf	BLA counter-1	TLR9 CHO cytotox	NOD2 RIPK2 conf	BLA counter-2
Cc1cc(C)c2c(=O)n3c(nc2c1)C(CC(C)C)NC(=O)c1cccnc1-3 (stereo not given)	i	·	3.0	-2.8	·	·	·	·	·	·	·
CCCCCCCCN1C(=O)[C@H](CC(=O)NCCCOCCCC)C[C@@]2(C(=O)OC)CCCCC=C12	i	·	2.2	·	·	·	·	·	·	·	·
Cn1c(-c2c(N)n(CCc3ccccc3)c3nc4ccccc4nc23)nc2ccccc21	i	69.3*	69.5*	61.5*	50.9*	84.4*	55.0*	56.0*	0.7	72.8*	75.4*
C/C(=N\Nc1ccc([N+](=O)[O-])cc1)c1ccco1	i	29.1*	25.0*	29.7*	27.0*	41.9*	14.1	17.1	1.0	36.1*	40.6*
CCN(CC)c1ccc2cc(-c3nc4ccccc4n3C)c(=O)oc2c1	?	49.1*	43.5*	32.9*	57.8*	87.2*	40.7*	48.6	39.3*	69.5*	74.8*
COc1cccc(C(O)c2nc(-c3ccc(F)c(Cl)c3)cs2)c1 (stereo not given)	i	·	-5.6	·	·	·	·	·	·	·	·
COc1ccc(C(=O)c2sc3nc(C)cc(-c4cccs4)c3c2N)cc1	i	34.5*	63.8*	56.4*	13.7	19.7	45.3*	46.0	2.0	36.5*	71.3*
Cc1ccc(-n2ncc(Br)c(Br)c2=O)cc1	?	27.3*	31.6*	23.9*	21.9	7.6	27.0*	17.6	101.1*	45.1*	8.4
Cc1c(Nc2cc(Cl)c3nonc3c2[N+](=O)[O-])c(=O)n(-c2ccccc2)n1C	?	37.9*	84.5*	50.3*	28.9*	1.9	47.7*	6.7	97.6*	56.4*	30.7*

Source: PubChem
